HCV inhibitor = HCV inhibition. Huh7.5.1 HCVcc-Cre infection, luciferase reporter, 44 h. Potency, µM (top dose mostly 41.8 µM), without a hit: at the highest dose activity change, negative = inhibition, actives largely listed as inhibitors. 340,000 tested, 3.4% active; active = well fitted inhibition curve with a large enough effect; inconclusive = small, poorly fitted or top-dose-only effect, or another doubt; inactive = no such curve, though single readings can be large or run the other way
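Infectious HCV cell culture screen: compound-treated cells (1,000/well, pre-plated 4 h) are infected with HCVcc-Cre at roughly 0.5 moi and grown 44 h. Infection is quantified by luciferase signal after 15 min substrate incubation at room temperature.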
Vaccinia Venus = vaccinia inhibition (Venus reporter); Vaccinia virus Venus reporter expression, fluorescence; Potency, µM (titrated, usually from 36.5 µM), without a hit: at the top dose activity change, negative = inhibition, actives largely listed as inhibitors; 330,000 tested, 0.46% active; calls by dose curve; tested in A549 cells; also: nearly all actives have a fitted effect of over 30% in size
MARV entry inh = Marburg virus entry inhibition | Marburg virus pseudotyped entry inhibition, cell reporter | Potency, µM (doses to about 37.8 µM), for inactives: top-dose activity change, negative = inhibition, usual class: inhibitors | 300,000 tested, 1.8% active | AID 540276; calls by dose curve; tested in HEK293 cells
Vaccinia mCherry = vaccinia inhibition (mCherry reporter); Vaccinia virus mCherry reporter infection, fluorescence; 310,000 tested, 0.63% active; Potency, µM (series often up to 36.5 µM), without a hit: top-dose activity change, negative = inhibition, most hits filed as inhibitors; calls by dose curve; tested in A549 cells; also: nearly all actives have a fitted effect of over 35% in size
Lassa entry inh = Lassa virus entry inhibition. Lassa virus pseudotype entry inhibition, cell reporter. Potency, µM (titrated, usually from 37.9 µM), without a hit: at the highest dose activity change, negative = inhibition, most hits filed as inhibitors. 300,000 tested, 1.2% active; calls by dose curve; tested in HEK293 cells; also: nearly all actives have a fitted effect of over 50% in size
Starred values were filed as active, the others as inactive; i = inactive; ? = inconclusive; / = no result given; [ ] = dose if it differs, or a comment. An excerpt weighted towards active compounds, which were near 4.6% of everything screened. % is scaled to controls: 0 for no effect and ±100 for the full control effect; potency is read from the fitted curve at half-maximal effect.

SMILES | HCV inhibitor | Vaccinia Venus | MARV entry inh | Vaccinia mCherry | Lassa entry inh
CC(O)/C=C/c1ccc2ccccc2n1 (stereo not drawn) | 11.2µM* | / | ? | / | ?
CCOc1cc(CNc2ccc3c(c2)OCCO3)cc(Br)c1OC | 0.794µM* | ? | ? | ? | ?
O=C(N/N=C/c1ccc(F)cc1)c1sccc1OCc1ccc(F)cc1 | ? | ? | 2.24µM* | ? | ?
Cc1cccc(NCC(=O)N/N=C/c2cccc(Br)c2)c1 | -10.4% | / | / | / | /
COc1ccc(NC(=O)Cn2c(=O)n(CC3CCCO3)c(=O)c3ccccc32)cc1 (stereo not drawn) | / | -6.6% | 3.3%[46.1 µM] | -15.7% | -8.1%[46.1 µM]
CC1(C)CN(CCc2ccccc2)C(=O)[C@@H]1CC(=O)Nc1ccccc1 | / | / | / | / | -4.2%[46.1 µM]
CCCC1O[C@@H]2C[C@H]3[C@@H]4CCC5=CC(=O)C=C[C@]5(C)C4[C@@H](O)C[C@]3(C)[C@]2(C(=O)CO)O1 (stereo partly drawn) | / | / | 3.16µM* | / | /
O=C(Nc1ccc(CN2CCCCC2)cc1)Nc1ccc(Br)cc1Cl | 15.8µM* | -26.2% | 10µM* | -2.9% | ?
CCCCn1c(SCc2ccccc2C#N)nc2c(sc3ccccc32)c1=O | / | -3.2% | / | -13.6% | -5.9%[46.1 µM]
Cc1ccc(Cl)cc1N1CCN(CCN)CC1 | 10µM* | -21.1% | -4.3% | ? | 0.0%
CCOc1ccc(CN2C(=O)c3ccccc3Sc3ccc(C(=O)NCc4ccc(C)cc4)cc32)cc1 | / | -19.5% | 10µM* | -20.2% | ?
O=c1[nH]c(-c2ccccn2)nc(C(F)(F)F)c1Br | -23.8% | -16.6% | ? | 11.2µM* | ?
CCOC(=O)C1CCC(CN(Cc2ccc(OC)cc2)S(=O)(=O)c2ccc(F)c(C(=O)Nc3c(C)cccc3C)c2)CC1 (stereo not drawn) | / | 5.0% | / | -2.4% | 4.9%[46.1 µM]
COc1cc(NC(=O)c2nc(-c3ccncc3)no2)cc(OC)c1OC | / | 4.7% | / | -5.8% | 4.5%[46.1 µM]
COc1ccc2nc(N3CCN(C(=O)C4CC4)CC3)sc2c1 | / | -5.2% | / | -13.5% | -20.7%[46.1 µM]
Oc1c(CN2CCOCC2)cc(CN2CCOCC2)c(O)c1CN1CCOCC1 | 5.6% | 17.3% | 3.7%[46.1 µM] | -10.5% | 2.6%[46.1 µM]
CN1C(=O)C2(OCC(C)([N+](=O)[O-])CO2)c2ccccc21 (stereo not drawn) | 11.8% | -17.3% | -0.6%[46.1 µM] | -8.0% | 19.2%[46.1 µM]
COC(=O)c1[nH]c2ccc(C)cc2c1NC(=O)CCN1CCN(Cc2ccc3c(c2)OCO3)CC1 | 20µM* | -21.4% | -14.9% | -1.8% | -21.5%
O=C1c2sc3nc4ccccc4n3c2C(=O)N1c1ccccc1Cl | ? | -14.5% | -20.5% | -19.4%[1.46 µM] | 27.1%
Cc1ccc(Cn2c(C)c3cnn(CC(=O)N4CCN(c5ccc(F)cc5)CC4)c(=O)c3c2C)cc1 | / | -19.5% | 4.5%[46.1 µM] | -20.1% | ?
NS(=O)(=O)c1ccc(NC(=S)NC(=O)c2ccc(Br)o2)cc1 | -16.4% | -8.4% | -0.7%[46.1 µM] | i | ?
COc1cc(C2C(C#N)=C(N)N(c3cccnc3)C3=C2C(=O)CCC3)ccc1O (stereo not drawn) | 13.6% | 4.3% | 0.6% | -8.5% | 0.8%
COc1ccc2ccccc2c1CN1CCC2(CCC(CNC(=O)c3ccccc3)O2)CC1 (stereo not drawn) | / | -8.6% | / | i | /
COc1ccc(N2CCN(C(=O)c3cc4c(s3)-c3ccccc3S(=O)(=O)C4)CC2)cc1 | 10µM* | 6.4% | ? | ? | -19.9%[46.1 µM]
COc1ccc2c(c1OC)CN1CCc3cc4c(cc3[C@H]1C2)OCO4 | 11.2µM* | -3.6% | / | ? | /
SMILES | HCV inhibitor | Vaccinia Venus | MARV entry inh | Vaccinia mCherry | Lassa entry inh
COc1cccc(/C=C2\CCc3ccccc3C2=O)c1 | -3.0% | -14.1% | / | i | /
COc1ccc(-c2cnc3c(NC=O)cc(-c4cc(OC)c(OC)c(OC)c4)cn23)cc1OC | / | -24.8% | / | -11.6% | /
Cc1ccc(-c2cc3cccc[n+]3cc2-c2ccc(C)cc2)cc1 | ? | -21.2% | 3.16µM* | -6.5% | 6.51µM*
CCN(CC)S(=O)(=O)c1cccc(S(=O)(=O)N2CCCCC2)c1 | 7.2% | -26.7% | 4.8% | -4.0% | 7.5%
CC(C)C[C@H]1CNC(=S)N1CC1CCCN1C[C@H](Cc1ccc(O)cc1)N1C[C@H](Cc2ccccc2)N(CC2CCCCC2)C1=S (stereo partly drawn) | 11.2µM* | -23.9% | / | ? | /
Cc1ccc(NS(=O)(=O)c2ccc(NC(=O)c3ccc(Br)o3)cc2)c(C)c1 | 12.6µM* | -20.1% | ? | ? | ?
CCNC(=S)N(CCc1c(C)[nH]c2ccc(Cl)cc12)Cc1ccco1 | 10µM* | -16.4% | ? | ? | 7.94µM*
CCN(c1ccccc1)S(=O)(=O)c1ccc(N2CCN(c3ccc(O)cc3)CC2)nc1 | ? | -27.6% | ? | -21.8% | 7.94µM*
CN(C)c1ccc(/C=C2/CCc3ccccc32)cc1 | / | -21.8% | / | 6.8% | /
C#CCNC(=O)c1cc(-c2ccccc2)sc1N | / | -12.3% | / | ? | /
CCCCN(C)C(=O)CSc1nc2ccccc2nc1Cc1ccc(C)cc1 | / | 0.4% | / | i | -22.0%[46.1 µM]
CCn1c(SCC(=O)Nc2cc(C(C)(C)C)nn2-c2ccccc2)nnc1-c1cccs1 | 15.8µM* | -15.7% | ? | i | ?
CCN(CC)S(=O)(=O)c1ccc2c(c1)nc(CCC(=O)Nc1ccccc1Cc1ccccc1)n2CC | 10µM* | -19.2% | ? | -3.6% | ?
Cc1sc2ccccc2[n+]1CC(=O)c1ccc(F)cc1 | / | -15.0% | / | i | /
Cc1cc(O)c(-c2ccnc3cc(-c4ccccc4)nn23)cc1Cl | / | -7.8% | -23.1%[46.1 µM] | -5.4% | 3.5%[46.1 µM]

Source: PubChem
